Source: PubChem BioAssay AID1259341 (Broad Institute, 2017)
The source made the active and inactive calls.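 Rule for the calls: active = activity change under -35% in any replicate well, with more than 20 beads read in that well; inactive = the rest.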

biological target: Caspase recruitment domain-containing protein 9 (Homo sapiens) + E3 ubiquitin-protein ligase TRIM62 (Homo sapiens) (UniProt Q9H257+Q9BVG3); test: disruptors of CARD9-TRIM62 binding, primary screen, cell lysate, HEK293FT lysates, Luminex bead ELISA (AID 1259341); conditions: PE fluorescence, active compounds read low, concentration not given here;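 note: PE anti-Flag signal of Flag-CARD9 captured by myc-TRIM62 beads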
Sequence (Q9BVG3 whole entry, looked up, the tested form may be a part): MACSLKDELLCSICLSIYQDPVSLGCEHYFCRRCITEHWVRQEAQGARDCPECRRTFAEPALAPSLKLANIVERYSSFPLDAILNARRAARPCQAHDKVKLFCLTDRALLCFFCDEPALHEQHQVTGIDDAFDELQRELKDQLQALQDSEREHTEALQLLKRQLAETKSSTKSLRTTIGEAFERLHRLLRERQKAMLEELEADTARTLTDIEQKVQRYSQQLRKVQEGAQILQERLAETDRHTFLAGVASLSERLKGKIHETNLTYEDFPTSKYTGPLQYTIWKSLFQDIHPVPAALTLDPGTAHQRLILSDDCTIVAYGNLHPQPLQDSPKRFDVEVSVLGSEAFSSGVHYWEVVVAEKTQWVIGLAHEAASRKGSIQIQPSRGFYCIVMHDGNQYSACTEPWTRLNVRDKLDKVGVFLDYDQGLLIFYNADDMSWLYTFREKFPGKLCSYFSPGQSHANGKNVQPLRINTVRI
Sequence (Q9H257 whole entry, looked up, the tested form may be a part): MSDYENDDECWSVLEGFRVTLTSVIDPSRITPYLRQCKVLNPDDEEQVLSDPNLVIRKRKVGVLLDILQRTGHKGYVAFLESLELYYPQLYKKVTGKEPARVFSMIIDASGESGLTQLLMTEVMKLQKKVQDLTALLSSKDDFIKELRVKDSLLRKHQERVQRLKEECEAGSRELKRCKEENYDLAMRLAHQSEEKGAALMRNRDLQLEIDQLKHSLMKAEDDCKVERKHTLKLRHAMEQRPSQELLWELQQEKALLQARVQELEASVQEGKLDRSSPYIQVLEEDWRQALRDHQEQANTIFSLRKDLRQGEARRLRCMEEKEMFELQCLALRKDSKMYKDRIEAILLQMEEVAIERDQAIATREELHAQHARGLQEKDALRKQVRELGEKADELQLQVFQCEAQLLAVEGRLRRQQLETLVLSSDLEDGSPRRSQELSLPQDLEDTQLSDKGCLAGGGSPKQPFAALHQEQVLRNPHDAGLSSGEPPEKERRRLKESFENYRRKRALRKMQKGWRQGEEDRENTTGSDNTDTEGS

| Structure (SMILES) | activity change, negative = inhibition |
| --- | --- |
| Nc1c(C(=O)NCc2ccco2)c2nc3ccccc3nc2n1CCN1CCOCC1 | -14.4% (inactive) |
| Nc1c2c(nc3ccccc13)CCN(Cc1ccccc1)C2 | -1.61% (inactive) |
| O=C(NC1(C(F)(F)F)Oc2ccc(Cl)cc2O1)N1CCC2(CC1)OCCO2 (configuration not stated) | -0.512% (inactive) |
| O=C(Nc1ccon1)c1cc2cccnc2n(Cc2ccccc2)c1=O | 4.61% (inactive) |
| CCCCCn1c(NC(=O)c2ccco2)c(C(=O)OCC)c2nc3ccccc3nc21 | -11.3% (inactive) |
| O=C(NCCc1ccccc1)c1cc2cccnc2n(Cc2ccccc2)c1=O | -0.118% (inactive) |
| Cc1ccc(S(=O)(=O)Cc2ccc(C(=O)N3CCC4(CC3)OCCO4)o2)cc1 | 1.47% (inactive) |
